Assay outcomes deposited in PubChem BioAssay by Broad Institute.
Only a selection was taken, and hits are over-represented in it overall.
NSD2 block: inhibitors of human NSD2, primary screen, biochemical, plate reader, single point | Histone-lysine N-methyltransferase NSD2 (Homo sapiens), O96028 | NSD2-SET H3K36me1 DELFIA fluorescence | inhibition, % at 12.5 µM | actives 0.07% (n = 44,000) | AID 624260, 2012; in the data active = inhibition above about 54%, passing the limit was not always enough;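 note: inhibitors reduce the monomethyl H3K36 fluorescence signal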
Starred values were filed as active, the others as inactive.

SMILES	NSD2 block
CC1(C)CC[C@]2(C(=O)O[C@@H]3O[C@H](CO)[C@@H](O)[C@H](O)[C@H]3O)CC[C@]3(C)C(=CCC4[C@@]5(C)C[C@@H](O)[C@H](O)C(C)(C)C5CC[C@]43C)C2[C@@H]1O (some centres not stated)	25.7
COc1cc(C(=O)OCC2(O)COC(OCC3OC(Oc4c(OC)cc(CO)cc4OC)C(O)C(O)C3O)C2O)cc(OC)c1O (configuration not stated)	20.3
CC1(C)CC[C@]2(C(=O)O[C@@H]3O[C@H](CO)[C@@H](O)[C@H](O)[C@H]3O)CC[C@]3(C)C(=CCC4[C@@]5(C)C[C@@H](O)[C@H](O)[C@@](C)(CO)C5[C@H](O)C[C@]43C)C2C1 (some centres not stated)	17.2
COCCOC(=O)N1C(=O)[C@@]2(c3cc(C#CCC(C(=O)OC)C(=O)OC)ccc31)[C@H](C(=O)N1CCc3cc(OC)c(OC)cc3C1)[C@H]1C(=O)O[C@H](c3ccccc3)[C@H](c3ccccc3)N1[C@@H]2c1ccccc1OCCO	-1.7
O=C(OCCSc1cnc2ccccc2n1)c1cc(Cl)cc(Cl)c1	-0.3
Cc1oc(C(C)(C)C)cc1-c1cc(N)n(-c2ccc(I)cc2)n1	-2.0
O=C(OCc1ccccc1O[C@@H]1O[C@H](CO)[C@@H](O)[C@H](O)[C@H]1O)c1c(O)cccc1O[C@@H]1O[C@H](CO)[C@@H](O)[C@H](O)[C@H]1O	3.0
O=c1cc(-c2ccc(O)c(O)c2)oc2c(C3O[C@H](CO)[C@H](O)[C@H](O)[C@H]3O)c(O)cc(O)c12 (some centres not stated)	35.1
C=CCN(CC=C)C(=O)Cc1ccc(Br)cc1	-3.0
CCC(C)CCCCCCCCC1CC(=O)NC(CCC(N)=O)C(=O)NC(CC(C)C)C(=O)NC(CC(C)C)C(=O)NC(C(C)C)C(=O)NC(CC(=O)O)C(=O)NC(CC(C)C)C(=O)NC(C(C)C)C(=O)O1 (configuration not stated)	-0.4
CC(C)=CCc1cc(O[C@@H]2O[C@H](CO)[C@@H](O)[C@H](O)[C@H]2O)cc(CC=C(C)C)c1C(O)C(=O)O (some centres not stated)	60.6*
CCN(CC)C(=O)c1cc(-c2ccc(Cl)c(Cl)c2)on1	3.4
O=C(OCc1cccc(O)c1O[C@@H]1O[C@H](CO)[C@@H](O)[C@H](O)[C@H]1O)C1(O)C(=O)C2C3C4C5C(C(=O)C(O)(C(=O)OCc6cccc(O)c6O[C@@H]6O[C@H](CO)[C@@H](O)[C@H](O)[C@H]6O)C2C53)C41 (some centres not stated)	14.1
O=C(NO)c1cccc(C(=O)N/N=C/c2cccc(O)c2O)c1	16.2
Cc1cc(C)c2c(=O)cc(C(F)(F)F)oc2c1	-0.5
Cc1c(Cl)cccc1NC(=S)N1CCCN(c2nc3ccc(Cl)cc3s2)CC1	-3.8
CSc1nc2n(n1)C(=O)CC(C)(C)N2	2.7
CC(C)CC1NC(=O)C2CCCN2C1=O (configuration not stated)	9.5
O=C(NO)c1cccc(C(=O)N/N=C/c2ccc(O)c(O)c2O)c1	63.0*
C=C1c2c(Cl)ccc(O)c2C(=O)C2C(=O)[C@]3(O)C(=O)C(C(N)=O)C(=O)[C@@H](N(C)C)[C@@H]3[C@@H](O)C12 (some centres not stated)	6.2
COc1cc(O[C@@H]2O[C@H](CO)[C@@H](O)[C@H](O)[C@H]2O)cc(OC)c1OC	-1.2
Cc1ccc(-c2cnc(-c3ccc(Br)cc3)o2)cc1	2.6
